# Compound activity as filed in PubChem.
# TEAD-YAP inh – TEAD-YAP interaction inhibition. inhibition, % at 9.12 µM. HEK-TIYL cells, TEAD-Gal4/YAP UAS-luciferase luminescence. AID 1259422. 640,000 tested, 1.4% active; in the data active means inhibition above about 32%;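 further: 0% = median of test compound wells and 100% = reference inhibitor wells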
# FBW7 act – activators of human E3 ligase FBW7. Q969H0. AlphaScreen FBW7–phospho-cyclin E peptide binding, activator screen. normalized activity (activation), % at 26.1 µM. 650,000 tested, 0.13% active. AID 1259310; in the data active means normalized activity above about 1.9%;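 further: purified mutant Fbw7 with reduced substrate affinity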
# GPR151 activ – activators of human GPR151. Q8TDV0. PathHunter beta-arrestin GPR151 cells, luminescence. activation, % at 11.2 µM. 650,000 tested, 1% active; in the data active means activation above about 4.9%;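 further: 0% = median of compound wells and 100% = cells with positive control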
# MITF primary – inhibitors of human MITF; inhibition, % at 2.6 µM; O75030; AlphaScreen MITF homodimerization, bead proximity signal; 650,000 tested, 0.91% active; in the data active means inhibition above about 50%;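 further: 0% = vehicle wells with protein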
# Target sequence (O75030 whole entry, looked up): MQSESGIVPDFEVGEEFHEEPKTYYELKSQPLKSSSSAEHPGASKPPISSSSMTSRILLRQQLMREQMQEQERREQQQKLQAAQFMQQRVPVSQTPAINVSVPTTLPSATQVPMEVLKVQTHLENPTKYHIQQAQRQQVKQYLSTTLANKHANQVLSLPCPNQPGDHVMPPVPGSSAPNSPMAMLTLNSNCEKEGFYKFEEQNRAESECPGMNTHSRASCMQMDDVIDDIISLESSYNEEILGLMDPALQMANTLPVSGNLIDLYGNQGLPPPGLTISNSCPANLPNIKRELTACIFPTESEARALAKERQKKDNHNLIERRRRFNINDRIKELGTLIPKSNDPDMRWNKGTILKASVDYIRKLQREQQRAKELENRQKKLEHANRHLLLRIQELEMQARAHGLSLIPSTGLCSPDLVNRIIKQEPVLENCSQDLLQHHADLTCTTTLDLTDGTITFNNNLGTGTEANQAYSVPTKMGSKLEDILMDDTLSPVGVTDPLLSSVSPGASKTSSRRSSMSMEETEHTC
# GPR151 confirm – confirmation of human GPR151 activators; activation, % at 11.2 µM; AID 1508609; shares compounds with GPR151 activ; GPR151 PathHunter beta-arrestin cells, luminescence, 90 min; % of EA-reagent control over plate median; 6,700 tested, under 10 active;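 active means mean percent activation across replicates above the confirmation screen cutoff of 4.91%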
# GPR119 ag – counter-screen for GPR151 activators: effect on human GPR119 | shares compounds with GPR151 activ | GPR119 PathHunter beta-arrestin cells, luminescence, 90 min; 0 = compound-well median, 100 = enzyme-acceptor control | activation, % at 11.2 µM | 6,700 tested, 0.3% active | AID 1508611;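 active means mean percent activation in the counterscreen above 29.09%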;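 further: counterscreen on off-target GPR119 to flag nonselective hits from the GPR151 activator screen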
# * hit, by the source's call; · = not tested or not shown; ! = not confirmed by another sample. A selection: hits, their analogues and other compounds. The true share with any hit is near 3.5%.
SMILES,TEAD-YAP inh,FBW7 act,GPR151 activ,MITF primary,GPR151 confirm,GPR119 ag
COc1ccccc1C1CC(c2ccc(Cl)cc2)Nc2nnnn21 (centres undefined),1.2,0.0,5.2*,8.2,-0.4,-11.5
O=C(O)c1ccc(NS(=O)(=O)/C=C/c2ccccc2)cc1,-1.2,0.3,7.0*,15.4,-0.7,-8.7
Cc1ccccc1C(=O)On1c(-c2ccc(Cl)c([N+](=O)[O-])c2)nc2ccccc2c1=O,11.6,-0.2,5.8*,4.2,0.4,9.3
Cc1csc(SCc2cc(=O)c(OC(=O)c3c(F)cccc3F)co2)n1,-2.6,-0.1,-0.5,7.4,·,·
CC(=O)NCCNC(=O)c1ccc(Br)s1,-5.7,0.0,6.0*,-1.9,-0.8,-3.6
Cc1ccc(N2CC(NC(=O)Nc3nccs3)CC2=O)cc1 (centres undefined),4.6,0.3,2.3,7.8,·,·
COc1cc(Nc2nc(NCc3cccnc3)nc3c2ncn3CCN2CCCC2=O)cc(OC)c1OC,-3.7,0.0,5.0*,-3.6,-0.5,-7.1
O=c1c2ccccc2c2ccccc2c(=O)n1-c1ccc(F)cc1,-5.8,0.3,-1.9,-3.1,·,·
CC(C)(C)C(=O)CSc1nc2cc(C(=O)N3CCN(c4ccccc4)CC3)ccc2c(=O)n1CCc1ccccc1,-5.9,-0.1,-2.0,-9.8,·,·
CCCCOC(=O)Nc1ccc(S(=O)(=O)Nc2cccc([N+](=O)[O-])c2)cc1,-5.7,-0.1,5.3*,-0.6,-0.3,-2.3
Oc1ccc(/C=N/Nc2ccc3ccccc3n2)c(O)c1O,-30.1,-0.6,-0.5,21.1,·,·
CC(C(=O)O)c1ccc(CC2CCCC2=O)cc1 (centres undefined),4.4,0.0,6.7*!,4.5,-0.1,0.6
CN1CCN(c2c(F)cc3c(=O)c(C(=O)O)cn(CCF)c3c2F)CC1,3.0,0.1,6.3*!,17.1,0.3,3.5
CCOC(=O)c1[nH]c(=O)[nH]c1CSc1nc2ccccc2[nH]1,-0.9,0.0,10.6*,-15.4,0.8,5.6
CC(CN1c2ccccc2Sc2ccccc21)N(C)C (centres undefined),-6.8,0.0,7.4*!,-7.3,-0.8,-5.3
O=C(O)CCN1C(=O)/C(=C/c2cccc(O)c2)SC1=S,2.3,-0.1,1.5,-2.1,·,·
N#C/C(=C\c1ccc(-c2cccc([N+](=O)[O-])c2)o1)C(=O)Nc1ccc([N+](=O)[O-])cc1,-4.0,-0.1,0.3,0.2,·,·
Cn1nc(-c2ccc(Cl)cc2)cc1NC(=O)Cn1c2ccccc2c(=O)c2ccccc21,-2.5,0.6,-0.5,-0.1,·,·
CCn1c(-c2cccc(Cl)c2)n[nH]c1=S,4.5,0.0,-0.9,12.2,·,·
COc1cc(=O)n2c(c1C(=O)N1CCCC1)CCN(Cc1cc(C)c(C)cc1C)CC2,6.2,-0.1,5.2*,7.0,0.6,9.8
C=CCNC(=O)CN(Cc1ccccc1Cl)S(=O)(=O)c1ccc(Cl)cc1,1.8,0.1,0.3,-6.5,·,·
Cn1cc(CN2CCCC(CNS(=O)(=O)c3cccc4cccnc34)C2)cn1 (centres undefined),0.9,0.0,8.1*,5.5,0.4,0.8
COc1ccc(OC)c(CNCc2ccc3c(c2)OCO3)c1,-8.6,0.0,-1.0,36.9,·,·
O=C1CCN(Cc2cccnc2)CCN1Cc1ccc(F)cc1Cl,8.0,0.3,0.6,13.0,·,·
CCOc1ccc(-n2c(-c3ccccc3)n[nH]c2=S)cc1,17.1,-0.2,1.7,-1.3,·,·
SMILES,TEAD-YAP inh,FBW7 act,GPR151 activ,MITF primary,GPR151 confirm,GPR119 ag
CCOc1ccccc1N1C(=O)NC(=O)/C(=C/c2ccco2)C1=O,-3.5,-0.5,1.1,38.5,·,·
COC(=O)c1sc2ccccc2c1NC(=O)c1ccc(C(=O)c2ccccc2)cc1,6.5,-0.1,1.6,11.3,·,·
CC(=O)N1C(=O)/C(=C2\SC(=O)NC2=O)c2ccccc21,-10.9,-0.1,1.4,2.4,·,·
N#C/C(=C\c1ccco1)C(=O)Nc1sc2c(c1C(N)=O)CCCC2,-12.0,0.1,-0.3,-2.7,·,·
Cc1ccc(-n2c(-c3ccc4[nH]c(C)c(C)c4c3)n[nH]c2=S)cc1,-27.0,-0.2,5.5*,8.4,0.7,-3.7
CC(=O)OC[C@H]1O[C@H](C#Cc2ccc(C(C)(C)C)cc2)C=C[C@@H]1OC(C)=O,·,-0.2,0.4,-1.9,·,·
CCCN1CCC(=NNC(=O)c2ccc(Cl)cc2Cl)CC1,2.3,0.1,4.9*,16.0,1.1,6.4
CCOc1ccc(NC(=O)CN(C2CCCCC2)S(=O)(=O)c2ccccc2)cc1,2.2,-0.2,6.0*,-14.5,0.0,14.1
CCOc1ccc(N(CC(=O)NC(C)(C)C)S(=O)(=O)c2ccc(SC)cc2)cc1,13.5,0.0,21.6*,3.0,0.1,-3.9
O=C(c1ccc(N2C(=O)c3cccc4cc([N+](=O)[O-])cc(c34)C2=O)cc1)N1CCOCC1,4.6,-0.1,-0.1,0.5,·,·
CC(Sc1nnc(N)s1)C(=O)Nc1ccccc1C(=O)c1ccccc1 (centres undefined),-4.5,0.1,0.3,4.7,·,·
CCCSc1nc2c(c(=O)n1Cc1ccccc1)C(C)(C1CCCCC1)Cc1ccccc1-2 (centres undefined),10.2,0.0,0.7,4.6,·,·
O=C(CCC(=O)n1ncc2ccc(Cl)cc21)NC1CCCCC1,-7.4,1.4,-0.7,21.3,·,·
COc1ccc(-c2csc3ncnc(SCc4c(C)noc4C)c23)cc1,-3.2,0.4,8.1*,-16.3,-0.5,-4.3
CC1(CC(=O)N/N=C/c2cccc(OC3CSC3)c2)OCCO1,-2.8,0.1,5.9*,11.8,0.4,2.2
COc1cccc2ccc(CN3CCN(C4CCN(C(C)C)CC4)C(CCO)C3)nc12 (centres undefined),-3.1,-0.2,9.0*,-1.8,-0.8,-1.8
COCCn1ccc2c(OCC(=O)Nc3ccc(C)cc3)cccc2c1=O,-2.1,0.3,-0.7,0.7,·,·
CCCc1ccc(C(=O)/C=C/N(C)C)cc1,-5.3,-0.1,5.7*,-7.1,-0.7,-0.7
CCOCCCNc1c(-c2ccccc2)nc2cnccn12,5.7,0.1,5.6*,8.7,-0.5,4.8
COC(=O)CSc1nnc(COc2ccccc2OC)n1C,-5.5,-0.1,5.3*,2.0,0.8,4.3
CC1CCN(Cc2nnnn2CCCC(=O)N(C)C2CCOC2)CC1 (centres undefined),2.7,-0.1,8.7*,4.0,-1.0,-5.9
Cc1ccccc1Cn1c(=O)c2c(nc3n2CCCN3c2ccc(F)cc2)n(C)c1=O,1.9,-0.3,9.7*,-0.5,-0.4,3.8
NC(=O)c1ccccc1Nc1nc(Nc2ccc(N3CCOCC3)c(Cl)c2)ncc1Cl,21.8,-0.1,1.3,-10.1,·,·
COc1ccc(Cc2nnc(SCC(=O)Nc3ccccc3OC)n2-n2cccc2)cc1,16.5,-0.1,10.6*,3.0,-0.7,-18.1
O=C(NCc1cccc(F)c1)C1CC2CCCN2C12C(=O)Nc1ccccc12 (centres undefined),6.9,0.2,3.9,2.5,·,·
